Screening results as filed in PubChem BioAssay.
PNC assembly inh: perinucleolar compartment assembly inhibition; PC3M PTB-GFP, PNC prevalence imaging, 16 h; hits give low values; activity change (PNC), negative = inhibition, % at 10 µM; actives 3.1% (n = 140,000);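 active = readout at or below -70, meaning at least 70% loss of cells showing the perinucleolar compartment, a nuclear body marking cancer cells; inconclusive = readout between -30 and a set limit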;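 note: plate controls were DMSO wells for no effect and camptothecin positive control wells for full effect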
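PC3M cells stably expressing PTB-GFP, 750–1000 cells/well, treated 16 h at 37 °C with compound (23 nl of library stock), in duplicate. After paraformaldehyde fixation and Hoechst stain, imaged at 20x; PNC prevalence scored by image analysis.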
15-hLO-2 inh: inhibitors of human 15-lipoxygenase 2 (ALOX15B) | O15296 | purified 15hLO-2, xylenol orange hydroperoxide absorbance | Potency, µM (series often up to 57.1 µM), for inactives: top-dose activity change, negative = inhibition, usual class: inhibitors | actives 0.56% (n = 110,000); note: potency is the fitted concentration of half-maximal effect; nearly all actives have a fitted effect of over 60% in size
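Enzyme 50 nM, AA 45 uM, 25 mM Hepes pH 7.5 + 0.01% Triton X-100; cpd preinc 15 min RT, rxn 90 min RT; stop/detect with 200 uM XO + 300 uM Fe(II) in 50 mM H2SO4, 30 min; A573/A405.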
ALOX12 inhib: blocks human 12-lipoxygenase activity | purified 12-hLO, xylenol orange hydroperoxide absorbance | Potency, µM (titrated, usually from 57.1 µM), for the others: at the top dose activity change, negative = inhibition, actives largely listed as inhibitors | P18054 | AID 1452 | actives 0.12% (n = 150,000); note: potency is the fitted concentration of half-maximal effect; nearly all actives have a fitted effect of over 55% in size
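Lipoxygenase turnover measured by absorbance at 573 and 405 nm after Fe-XO development. Human 12hLO 150 nM, arachidonate 40 uM, pH 7.0 Hepes buffer with detergent; 15 min compound preincubation, 30 min reaction.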
Active calls of the source: *; [ ] = dose if it differs, or a comment. Most compounds without a hit are left out; they make up all but 3.2% or so of the library. Unless noted, calls come from the whole dose curve; as a rule, active = well fitted curve in the direction sought with a large enough effect; inconclusive = small, poorly fitted or top-dose-only effect, or another doubt; inactive = no such curve, though single readings can be large; an effect the other way counts as inactive or inconclusive. Unless noted, % is set by controls: 0 for no effect and ±100 for the full control effect.

How did C/C(Cn1nnc([N+](=O)[O-])n1)=N\NC(=O)c1cccc(Cl)c1 do in these assays?
PNC assembly inh: -26.2; 15-hLO-2 inh: -4.1%; ALOX12 inhib: -10.8%

Results for Cc1cccc(C(=O)N2CCN(c3ncnc4c3cnn4-c3ccccc3)CC2)c1 ?
PNC assembly inh: -5.1; ALOX12 inhib: 0.4%

Results for CCSc1nc2[nH]ncc2c(=O)[nH]1 ?
PNC assembly inh: -87.2*; ALOX12 inhib: 0.5%

How did CN1CCN(Cc2ccc(OCc3ccccc3)cc2)CC1 do in these assays?
PNC assembly inh: -86.2*; 15-hLO-2 inh: 23.2%; ALOX12 inhib: 3.4%

How did CCCCOC(=O)Nc1ccc(C)c(Cl)c1 do in these assays?
PNC assembly inh: -20.5; 15-hLO-2 inh: -7.8%; ALOX12 inhib: -8.7%

Results for Nc1nc2n(n1)C(c1ccc(Cl)cc1)CC(c1ccc(F)cc1)N2 (stereo unspecified) ?
PNC assembly inh: -119.3*; ALOX12 inhib: 1.4%

What do the screens show for `CCOC(=O)N1CCC(N2C(=O)c3ccccc3C2Nc2ccccc2C)CC1` (stereo unspecified)?
PNC assembly inh: inconclusive; 15-hLO-2 inh: -1.2%; ALOX12 inhib: -8.0%

What do the screens show for `Cc1cc2nc(N)sc2cc1C`?
PNC assembly inh: -90.9*; 15-hLO-2 inh: -5.8%; ALOX12 inhib: 1.9%

What do the screens show for `COC(=O)NNC(=O)c1ccc(C)c(Br)c1`?
PNC assembly inh: 27.1; ALOX12 inhib: -0.9%

What do the screens show for `COCCNC(=O)CS(=O)(=O)Cc1nc(-c2ccc(C)cc2)oc1C`?
PNC assembly inh: inconclusive; 15-hLO-2 inh: -1.2%; ALOX12 inhib: 5.8%

How did COC(=O)c1cc(Cl)c(NC(=O)/C=C/c2ccc(Cl)cc2Cl)cc1OC do in these assays?
PNC assembly inh: -11.3; 15-hLO-2 inh: -29.7%; ALOX12 inhib: -1.5%

How did Cc1ccccc1Oc1cc(-n2ncc(Cl)c(Cl)c2=O)ncn1 do in these assays?
PNC assembly inh: -86.5*; ALOX12 inhib: -3.8%

Results for COC(=O)C(Sc1nc(C)cc(C)c1C#N)c1ccccc1 (stereo unspecified) ?
PNC assembly inh: 61.2; 15-hLO-2 inh: -4.7%; ALOX12 inhib: -10.7%

What do the screens show for `CCCCOc1ccc(C(=O)NNC(=S)NC(=O)CC)cc1`?
PNC assembly inh: inconclusive; ALOX12 inhib: -18.2%

What do the screens show for `CCC(C)n1c(SCc2ccccc2)nc2ccsc2c1=O` (stereo unspecified)?
PNC assembly inh: -12.0; ALOX12 inhib: -5.4%

Results for CC(C)CCOC(=O)/C=C/c1ccccc1 ?
15-hLO-2 inh: 0.4%; ALOX12 inhib: 2.0%

What do the screens show for `Nc1nc(SCC(=O)Nc2ccc(Oc3ccccc3)cc2)n[nH]1`?
PNC assembly inh: inconclusive; ALOX12 inhib: -1.5%

Results for COc1ccc(CNC(=O)CSCc2cnn(-c3ccccc3)c2-n2cccc2)cc1 ?
PNC assembly inh: 15.7; 15-hLO-2 inh: -3.0%; ALOX12 inhib: -1.9%

Results for COc1ccc(-c2cn(-c3ccc(OC)cc3)c3[n+]2-c2ccccc2CC3)cc1 ?
PNC assembly inh: -96.2*; ALOX12 inhib: -0.3%

What do the screens show for `COc1ccc(NC(=O)CN2CCN(CC(=O)Nc3ccccc3Cl)CC2)cc1`?
PNC assembly inh: 50.8; 15-hLO-2 inh: -6.2%; ALOX12 inhib: -6.9%

How did CCC1=C(OC(=O)N(CC)CC)N2C(=O)OC(=NCCOC)[C@]2(C)[C@H]2C1=CC[C@H]1C(=O)NC(=O)[C@H]12 do in these assays?
15-hLO-2 inh: -1.2%; ALOX12 inhib: -3.0%

How did CCC(=O)N1CC(C)C(=O)Nc2ccccc21 (stereo unspecified) do in these assays?
PNC assembly inh: 7.7; 15-hLO-2 inh: 8.4%; ALOX12 inhib: -5.8%

How did CCN1CCc2c(sc(NC(=O)Nc3ccc(Cl)c(Cl)c3)c2C(N)=O)C1 do in these assays?
PNC assembly inh: -118.2*; ALOX12 inhib: -7.3%

Results for C/C(CC(=O)N(C(C)C)C(C)C)=N\NC(=O)c1ccccc1Br ?
PNC assembly inh: 33.6; ALOX12 inhib: 4.2%
